Assay results taken from PubChem BioAssay AID1851 (National Center for Advancing Translational Sciences (NCATS), 2009).
About 5,100 (32%) of roughly 16,000 compounds were called active. Another 25% or so got no clear call; they are omitted. The call rests on the fitted dose curve; in most records, active means well fitted curve in the direction sought with a large enough effect; inconclusive means small, poorly fitted or top-dose-only effect, or effect the other way; inactive means no such curve, though single readings can be large or run the other way. Some of the results follow.

What follows are molecules tested against Cytochrome P450 3A4 (Homo sapiens) (UniProt P08684) (assay: Cytochrome panel assay with activity outcomes). Settings: recombinant CYP, pro-luciferin dealkylation, luminescence, p450-cyp3a4; series mostly up to 57.1 µM.
On the % scale 0 is the no-effect control and ±100 the full control effect.

Chain of Cytochrome P450 3A4 (Homo sapiens) (P08684 whole entry, looked up): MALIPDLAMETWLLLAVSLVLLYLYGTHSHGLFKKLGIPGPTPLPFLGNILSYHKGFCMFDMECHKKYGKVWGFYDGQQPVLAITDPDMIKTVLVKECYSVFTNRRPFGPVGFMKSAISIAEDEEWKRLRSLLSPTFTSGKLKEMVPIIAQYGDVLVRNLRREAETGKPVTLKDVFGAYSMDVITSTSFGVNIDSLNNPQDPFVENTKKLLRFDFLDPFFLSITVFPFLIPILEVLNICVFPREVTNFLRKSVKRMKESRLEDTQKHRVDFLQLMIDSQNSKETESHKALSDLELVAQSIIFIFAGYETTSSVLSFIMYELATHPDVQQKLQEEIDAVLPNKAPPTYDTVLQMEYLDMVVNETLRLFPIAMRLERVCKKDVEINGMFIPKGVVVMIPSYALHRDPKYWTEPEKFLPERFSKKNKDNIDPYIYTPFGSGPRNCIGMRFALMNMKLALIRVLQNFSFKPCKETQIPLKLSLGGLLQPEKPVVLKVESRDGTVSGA

SMILES	activity, negative = inhibition	AC50
O=C(c1ccc(COc2ccc(F)cc2)o1)n1cccn1		inactive
O=C(O)c1cc(N=Cc2ccccc2O)cc(C(=O)O)c1	-17.4% [at 11.4 µM] (inactive)	
O=C(O)c1cccc(CN2CCCCC2)c1	-0.758% [at 11.4 µM] (inactive)	
CC(Sc1nc(NCc2ccccc2)nc(N(C)C)n1)C(=O)Nc1ccccc1 (stereo not drawn)	-9.99% [at 2.29 µM] (inactive)	
CC(C)NC(=O)N1CCCC2(CCN(C(=O)c3cc(C(F)(F)F)cc(C(F)(F)F)c3)CC2)C1		25.1 µM (active)
COc1cccc(-c2nccc(NCc3ccccc3)n2)c1		3.98 µM (active)
Cc1ccc(S(=O)(=O)Oc2cc(S(=O)(=O)O)cc3cc(S(=O)(=O)O)cc(N)c23)cc1	0.193% [at 11.4 µM] (inactive)	
CC(=O)NCCNc1ncnc2ccc(-c3ccc4c(c3)OCO4)cc12		5.01 µM (active)
CCCc1nc2ccccc2c(C(=O)OCC(=O)Nc2cccc(S(=O)(=O)N3CCOCC3)c2)c1CC	-27.2% [at 2.29 µM] (inactive)	
COc1cc2nc(SCc3ccc(Cl)cc3Cl)n(Cc3cccs3)c(=N)c2cc1OC		2 µM (active)
CNC(C)c1cc(OC)ccc1OC (stereo not drawn)		inactive
Cc1cc(C)c(-c2noc(C(=O)OC(C)(C)C)c2C(=O)OC(C)(C)C)c(C)c1	-8.97% [at 2.29 µM] (inactive)	
CC(=O)N1CCC2(CCN(Cc3nccs3)CC2)CC1		inactive
c1ccc(-c2nc(CSc3n[nH]c(-c4cccs4)n3)cs2)cc1		6.31 µM (active)
Cc1nn(-c2ccc(F)cc2)c(C)c1NS(=O)(=O)c1ccc2ccccc2c1		4.47 µM (active)
CC(=O)N1CC2(CC2)CC1c1ccccc1 (stereo not drawn)		inactive
O=C1[C@@H]2[C@H]3[C@H](O)[C@H](O)C/C(=N/OCc4ccccc4)[C@@H]3CC[C@H]2C(=O)N1c1ccc(F)cc1F	-19.6% [at 11.4 µM] (inactive)	
NC(=S)c1ccc[n+]([C@@H]2O[C@@H](COP(=O)([O-])OP(=O)(O)OC[C@@H]3O[C@@H](n4cnc5c(N)ncnc54)[C@@H](OP(=O)(O)O)[C@H]3O)[C@@H](O)[C@H]2O)c1		12.6 µM (active)
N/C(=N\O)c1cn([C@@H]2O[C@@H](CO)[C@H](O)[C@@H]2O)c2ncnc(NO)c12	-7.27% [at 11.4 µM] (inactive)	
Fc1ccc(Nc2ccnc(-c3ccoc3)n2)cc1		7.94 µM (active)
CC[C@H]1CN(C)[C@H]2Cc3c([nH]c4ccccc34)C(=O)C[C@H]1[C@H]2C(=O)OC	-21.4% [at 11.4 µM] (inactive)	
NC(=S)Nc1ccc(Oc2ccc(NC(N)=S)cc2)cc1		4.47 µM (active)
Nc1nc2c(nc(Br)n2[C@@H]2O[C@H]3COP(=O)(O)O[C@@H]3[C@H]2O)c(=O)[nH]1		inactive
COC(=O)c1cc(NC(=O)/C=C/c2ccc3c(c2)OCO3)cc(C(=O)OC)c1		0.794 µM (active)
COc1ccc(N2CCN(S(=O)(=O)c3ccc4c(c3)CCCC4)CC2)c([N+](=O)[O-])c1		4.47 µM (active)
COc1cccc(/C(O)=C2/C(=O)C(=O)N(Cc3cccnc3)C2c2ccco2)c1 (stereo not drawn)		14.1 µM (active)
Cc1ccccc1C(=O)Nc1ccc(C(=O)NNC(=O)CCCOc2ccc(Cl)cc2Cl)cc1	-18.9% [at 2.29 µM] (inactive)	
COCCNc1nc(SCc2ccccc2)nc2sc3c(c12)CCC3		12.6 µM (active)
